# Source: PubChem BioAssay
# Most compounds without a hit are left out; they make up all but 2% or so of the library.
# TLR9-MyD88 inh = inhibitors of human TLR9-MyD88 binding; actives 0.21% (n = 340,000); CHO BLA complementation TLR9-MyD88, CCF4 FRET ratio; Q9NR96+Q99836; inhibition, % at 4.98 µM;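 active = inhibition above the mean over all tested compounds plus 3 SD, cut at about 21% in these data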;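 note: 0% = DMSO only wells and 100% = clavulanate BLA inhibitor control wells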
# Exocytosis inh = blocks lytic granule exocytosis; TALL-104 LAMP-1 surface exposure, flow cytometry; cells stimulated with thapsigargin and PMA; inhibition, % at 10 µM; actives 0.66% (n = 360,000); AID 651702;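 active = inhibition above about 55%, limit read from the data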
# ABHD5-PLIN5 inh = ABHD5-PLIN5 protein interaction inhibition; Q00G26+Q8WTS1; Split G. princeps luciferase complementation, luminescence, 4 h; inhibition, % at 4 µM; actives 0.78% (n = 360,000);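 active = inhibition above the mean inhibition across every tested compound plus 3 SD, cut at about 22% in these data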;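 note: 0% = DMSO only wells and the 100% control is not disclosed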
# NOD2-RIPK2 inh = blocks binding of human NOD2 to RIPK2; CHO BLA complementation NOD2-RIPK2, CCF4 ratio; inhibition, % at 4.98 µM; actives 0.38% (n = 360,000); AID 624267; in the data active = inhibition above about 21%;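 note: 0% = vehicle only and 100% = reference blocker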
# TLR4 MyD88 comp = inhibitors of human TLR4-MyD88 binding | O00206+Q99836 | HeLa CL3-4 TLR4/MyD88 BLA complementation, FRET ratio | inhibition, % at 8.4 µM | actives 0.18% (n = 200,000); in the data active = inhibition above about 25%;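 note: 0% = vehicle and 100% = reference inhibitor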
# Beta2AR agonist = agonists of human beta-2 adrenergic receptor inducing internalization | P07550 | response, % (concentration not given with the values) | Am2.2-beta2AR cells, FAP receptor internalization, flow cytometry | actives 0.43% (n = 340,000);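 active = response above a set limit, near 3 SD of response in nonfluorescent compounds, cut at about 42% in these data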
# Exocytosis CP01 = blocks lytic granule exocytosis. actives 11% (n = 1,500). shares compounds with Exocytosis inh. TALL-104 cells, LAMP-1 externalization, flow cytometry; stimulated with PMA plus thapsigargin. inhibition, % at 10 µM; in the data active = inhibition above about 60%;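 note: 0% = stimulated vehicle wells and 100% = unstimulated wells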
# An asterisk follows results filed as active; . = no result given.
SMILES,TLR9-MyD88 inh,Exocytosis inh,ABHD5-PLIN5 inh,NOD2-RIPK2 inh,TLR4 MyD88 comp,Beta2AR agonist,Exocytosis CP01
CC(C)(C)c1cc(C(=O)Nc2ccc(F)cc2)n(Cc2ccc(F)cc2)n1,.,66.7*,-5.9,-4.4,.,-2.9,2.9
CCOC(=O)c1[nH]c(C)c(C(=O)OCC(=O)N(Cc2ccccc2)C(C)C)c1C,-6.8,-1.3,-8.7,-9.9,.,3.7,.
CC(=O)c1ccc2c(c1)N(Cc1ccccc1)C(=O)C(C)S2 (configuration not stated),.,-24.2,8.3,-10.4,.,.,.
COc1ccc2nc3cc(Cl)ccc3c(Nc3ccc(O)c(CN4CCN(C)CC4)c3)c2c1,8.7,66.1*,5.9,9.3,.,10.4,75.0*
CCCCCCN1C[C@H](n2cc(-c3ccc(F)cc3)nn2)[C@@H](O)C[C@@H]1c1ccc(C)cc1,-4.2,62.0*,4.8,-8.7,.,.,-10.4
CCOC(=O)c1ccc(NC(=O)c2ccc(C)c(S(=O)(=O)N3CCOCC3)c2)cc1,-5.1,76.4*,0.8,-2.4,5.8,12.0,74.1*
CCCCOn1c(C)c(C(=O)OCC)c2c3nonc3ccc21,2.8,86.9*,-11.3,5.2,-3.2,1.9,36.3
COCCNC(=O)/C(C#N)=C/c1ccc(N2CCOCC2)o1,4.2,0.0,10.4,-2.8,0.3,3.9,.
NC(=O)CC[C@H](NC(=O)c1ccc(F)cc1)C(=O)OCC(=O)NCc1ccc(F)cc1,-10.1,56.6*,0.5,-2.6,4.6,5.9,-14.3
CN(C)CCN1CCN(C2CN(Cc3ccc(F)cc3)S(=O)(=O)C2)CC1 (configuration not stated),.,-4.6,16.4,8.8,.,.,.
Cc1nn(C)c(C)c1/C=C(\C#N)S(=O)(=O)c1ccc(F)cc1,-5.3,-1.4,6.8,1.4,.,.,.
CC(=O)Nc1ccc(Nc2nc(-c3c(C)nc4ccccn34)cs2)cc1,.,75.2*,-13.4,-7.1,.,1.9,-3.8
CN(C)[C@H]1CCN([C@@H]2CS(=O)(=O)N[C@H]2COCc2ccccc2)C1,.,-3.1,5.4,4.9,.,.,.
CCn1c(COc2ccc(Cl)cc2)nnc1SCc1nc2ccccc2[nH]1,-7.9,7.8,6.4,-3.9,-9.0,-2.9,.
CCNC(=S)N1CCN(c2nc(-c3ccc(F)cc3)cs2)CC1,-2.9,0.0,8.3,-7.4,.,6.6,.
CC1CCCN(S(=O)(=O)c2ccc(NC(=O)CNC3CCCC3)cc2)C1 (configuration not stated),-0.2,-12.5,-7.8,4.6,.,4.4,.
O=C(O)CCCCCN1C(=O)/C(=C/c2cn(-c3ccccc3)nc2-c2cccs2)SC1=S,6.8,2.4,-3.3,0.5,.,11.0,.
Cc1ccc(S(=O)(=O)c2nc(-c3ccco3)oc2SCC(=O)NCC2CCCO2)cc1 (configuration not stated),-8.9,89.4*,8.3,1.9,3.5,7.4,-9.9
CC(C)n1nccc1N(Cc1ccc(Br)cc1)S(=O)(=O)c1ccccc1,-6.3,90.3*,2.5,-3.2,.,4.2,10.9
COc1ccc(NC(=O)C(Cl)=C(Cl)Cl)cn1,5.7,-0.2,4.9,-3.4,1.7,-0.5,.
CC1(C)SC(C)(C)N(C=O)C1C(=O)O (configuration not stated),-0.7,15.0,7.1,3.0,.,6.8,.
COc1ccc2nc3c(c(-c4ccccc4)c2c1)CCC3,7.3,66.5*,-0.3,-6.2,4.1,0.3,3.2
Fc1ccc(NC(=S)Nc2nccs2)cc1,14.0,5.3,-4.9,-4.7,1.4,2.0,.
CS(=O)(=O)c1cnc(-c2ccccc2)nc1Sc1ccc(F)cc1,-12.6,-7.7,-2.4,-4.9,.,-3.2,.
O=C(O)c1ccc(-c2ccc(/C=N/Nc3ccc([N+](=O)[O-])cc3)o2)cc1,20.0,22.7,8.7,19.4,.,-349.5,.
CCN(CC)c1ccc(NC(=O)c2cccc(OC)c2)c(C)c1,-2.4,1.6,-7.1,1.8,3.5,9.9,.
COc1ccc([N+](=O)[O-])cc1Nc1c2ccccc2nc2ccccc12,-8.9,72.9*,5.5,1.1,.,6.6,73.2*
Cc1ccnc(NC(=O)C2CCN(S(=O)(=O)c3ccc(C)c(C)c3)CC2)c1,1.9,65.4*,-4.6,-0.3,.,1.2,-3.1
